Assay results reported in PubChem BioAssay AID2156 (Johns Hopkins Ion Channel Center, 2009).
Out of some 310,000 compounds screened, about 3,400 (1.1%) were called active. The sample holds actives, similar compounds and a random draw of the others, so the mix is not that of the screen. Values without a mark were called inactive.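 Rule for the calls: active = fluorescence ratio B-score at most minus 3 library SDs, with starting brightness B-score within 2 library SDs (cut at about -5.5 in these data); inactive = the rest, inconclusive results apart.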

molecular target: Potassium voltage-gated channel subfamily KQT member 2 (Rattus norvegicus) (UniProt O88943); assay: rat KCNQ2 potassium channel inhibitors, primary screen, cell-based, CHO-K1, FluxOR thallium flux, B-score (AID 2156); details: 20 min, at 10 µM; stronger effect = lower value
Sequence (O88943 whole entry, looked up): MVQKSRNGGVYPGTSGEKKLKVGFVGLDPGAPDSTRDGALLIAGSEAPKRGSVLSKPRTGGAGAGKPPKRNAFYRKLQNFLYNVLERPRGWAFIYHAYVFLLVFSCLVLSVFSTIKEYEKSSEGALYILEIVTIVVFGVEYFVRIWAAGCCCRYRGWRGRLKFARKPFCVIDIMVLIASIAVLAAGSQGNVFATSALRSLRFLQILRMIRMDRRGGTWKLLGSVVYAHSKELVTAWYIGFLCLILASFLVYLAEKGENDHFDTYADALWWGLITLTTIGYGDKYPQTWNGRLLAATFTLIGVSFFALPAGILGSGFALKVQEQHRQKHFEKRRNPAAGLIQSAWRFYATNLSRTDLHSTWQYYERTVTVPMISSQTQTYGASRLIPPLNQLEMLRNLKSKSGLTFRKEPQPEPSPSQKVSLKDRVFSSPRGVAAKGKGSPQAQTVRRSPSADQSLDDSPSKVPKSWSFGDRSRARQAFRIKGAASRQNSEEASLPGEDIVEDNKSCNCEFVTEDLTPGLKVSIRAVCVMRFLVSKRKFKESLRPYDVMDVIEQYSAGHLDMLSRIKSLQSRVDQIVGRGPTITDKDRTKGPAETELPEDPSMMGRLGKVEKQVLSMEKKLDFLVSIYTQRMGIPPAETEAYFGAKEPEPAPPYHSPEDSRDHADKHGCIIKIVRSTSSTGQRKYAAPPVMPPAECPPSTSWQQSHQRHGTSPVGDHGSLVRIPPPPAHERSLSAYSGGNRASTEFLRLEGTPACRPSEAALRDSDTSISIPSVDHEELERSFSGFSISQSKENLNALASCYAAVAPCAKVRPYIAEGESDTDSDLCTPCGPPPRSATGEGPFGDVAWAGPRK

| SMILES | B-score |
| --- | --- |
| CCOc1ccc(CN(Cc2ccco2)S(=O)(=O)c2ccc(-n3cnnn3)c(OC)c2)cc1 | inactive |
| O=C(CNCCC1=CCCCC1)Nc1ccccc1N1CCCCCC1 | -8.12 (active) |
| Cc1ccc(Cl)c(OCC(=O)N(C)CC(=O)Nc2ccc(N3CCOCC3)cc2)c1 | inactive |
| CC1CN(C(=O)COC(=O)c2cccc(NS(=O)(=O)c3ccccc3)c2)CC(C)O1 (stereo unspecified) | inactive |
| O=C(Nc1cc(Cl)ccc1N1CCOCC1)c1ccc(N2CCCC2=O)cc1 | inactive |
| O=C1c2cccc(OCC(=O)N3N=C(c4cccs4)CC3c3ccc(F)cc3)c2CCN1Cc1ccccc1 (stereo unspecified) | -5.75 (active) |
| COc1ccc(Cl)cc1NC(=O)CCN1CCOCC1 | -1.02 |
| CCc1noc(C)c1C(=O)Oc1ccc(N(C)S(=O)(=O)c2ccc(C)c(C)c2)cc1 | -6.86 (active) |
| Nc1ccccc1SC(C[N+](=O)[O-])c1ccccc1 (stereo unspecified) | -7.63 (active) |
| CCOc1ncccc1C(=O)NNC(=O)c1cccc(S(=O)(=O)Nc2ccccc2OC)c1 | inactive |
| O=C(OCC(=O)N(CCc1ccccc1)Cc1ccccc1)c1ccccc1[N+](=O)[O-] | -6.77 (active) |
| CCCCN(C(=O)c1ccc(C)o1)c1c(N)n(CCCC)c(=O)[nH]c1=O | inactive |
| CCn1c(SC(C)C(=O)Nc2ccc(N3CCOCC3)cc2)nnc1-c1ccco1 (stereo unspecified) | inactive |
| c1ccc2c(CSCc3nc4ccccc4[nH]3)cccc2c1 | -4.3 |
| CN(CC(=O)Nc1cccc(F)c1)C(=O)C1CSC2(C)CCC(=O)N12 (stereo unspecified) | -0.47 |
| COc1ccc(-c2cc(C(=O)Nc3ccccc3O)c3ccccc3n2)cc1 | -1.2 |
| Cc1ccc2cc(CCNC(=O)c3c(-c4ccccc4Cl)noc3C)c(=O)[nH]c2c1 | -1.13 |
| COc1cc(OC)cc(C(=O)NNC(=O)CNC(=O)c2ccc(Br)o2)c1 | -1.49 |
| COC(=O)c1sccc1NC(=O)c1cc(OC)c(OC)c(OC)c1 | inactive |
| CC(NC(=S)NNS(=O)(=O)c1ccc(C(C)(C)C)cc1)c1ccccc1 (stereo unspecified) | -10.4 (active) |
| COc1ccc(C(=O)OCC(=O)Nc2ccc3[nH]c(=O)[nH]c3c2)c(OC)c1OC | -0.64 |
| O=C(N/N=C/c1cc(Br)c(O)c([N+](=O)[O-])c1)C(O)(c1ccccc1)c1ccccc1 | inactive |
| Cc1ccc2nc(NC(=O)CSc3nc(=O)n(CCCN(C)C)c4c3CCC4)sc2c1 | inactive |

| SMILES | B-score |
| --- | --- |
| O=C(CNC(=O)C12CC3CC(CC(C3)C1)C2)OCC(=O)N1CCCCC1 | inactive |
| Cc1ccc(C)c(OCCC(=O)Nc2cccc(S(=O)(=O)N3CCCC3)c2)c1 | inactive |
| Cc1ccc(N2C(=O)C3C(c4ccccc4)(C2=O)C3(c2ccccc2)c2ccccc2)cc1 (stereo unspecified) | -9.48 (active) |
| Cc1cc(Cl)c2oc(C(=O)N(C)C(C)c3ccccn3)c(C)c2c1 (stereo unspecified) | -5.81 (active) |
| O=C(Nc1cccc(F)c1)NC1CCCCCCC1 | -1.17 |
| COc1ccccc1CCNC(=O)CN1C(=O)NC2(CCCC2)C1=O | inactive |
| O=C(c1cc(C(=O)N2CCN(c3ccc(F)cc3)CC2)cc([N+](=O)[O-])c1)N1CCN(c2ccc(F)cc2)CC1 | -5.93 (active) |
| O=C(O/N=C(/c1ccccc1)c1ccncc1)c1ccccc1[N+](=O)[O-] | -1.04 |
| CC(C)N(C(=O)c1ccc(-c2ccccc2F)cc1)C(C)C | -1.82 |
| Cc1cc(Nc2ccc(Br)cc2)nc2ccccc12 | inactive |
| COc1ccc(NC(=O)CN(C)C(=O)CC2CCCCC2)cc1 | -0.05 |
| O=C(NCc1ccccc1)C(c1ccccc1)N(C(=O)c1csnn1)c1ccc(F)cc1 (stereo unspecified) | -1.89 |
| Cc1ccc(-c2cnc(NC(=O)CCC(=O)N(C)Cc3ccccc3)n2C)cc1 | -7.93 (active) |
| CCN(CC)c1ccc(S(=O)(=O)N2CCCCC2)cc1NC(=O)C1=COCCO1 | -0.93 |
| Cc1cc(C)c(S(=O)(=O)N2CCCC2CNC(=O)c2ccc3c(c2)OCO3)c(C)c1 (stereo unspecified) | -3.59 |
| CCOc1ccc2c(c1)C(c1ccc(C)cc1)=NNC(c1ccc(C)cc1)=N2 | -1.45 |
| O=C(COc1ccccc1)Nc1ccc(F)cc1 | -1.43 |
| Cc1ccc(C)c(OCCC(=O)OCC(=O)NC(=O)NCc2ccccc2)c1 | inactive |
| COc1ccc(-c2nc(N)ncc2-c2ccc(Cl)cc2)c(O)c1 | -0.21 |
| O=C(NC1CCCCC1)C1c2ccccc2C(=O)N1Cc1ccco1 (stereo unspecified) | inactive |
| Cc1ccc(C2=Nc3c(ccc4ccccc34)C(c3ccncc3)=NN2)cc1 | -7.02 (active) |
| O=C(COc1cccc(Cl)c1)NCc1ccccc1 | inactive |
| Cc1cc(C)c(-c2csc(NC(=O)CCCc3nc4ccccc4c(=O)[nH]3)n2)c(C)c1 | inactive |
